# Data published in ChEMBL document CHEMBL5308504, “Tm Shift (DSF) assay results for EUbOPEN Chemogenomics Library” (2023).
# Experiments:
# Details in all cases: Compound concentration 20.0 uM, Protein concentration 2.0 uM, Result type QC Liability
# [1] = biological target: Tyrosine-protein kinase ABL1 (Homo sapiens) (UniProt P00519)
# [2] = biological target: Cyclin-dependent kinase 2 (Homo sapiens) (UniProt P24941)
# [3] = biological target: Casein kinase I isoform delta (Homo sapiens) (UniProt P48730)
# Casein kinase I isoform delta (Homo sapiens), sequence (P48730 whole entry, looked up, canonical isoform): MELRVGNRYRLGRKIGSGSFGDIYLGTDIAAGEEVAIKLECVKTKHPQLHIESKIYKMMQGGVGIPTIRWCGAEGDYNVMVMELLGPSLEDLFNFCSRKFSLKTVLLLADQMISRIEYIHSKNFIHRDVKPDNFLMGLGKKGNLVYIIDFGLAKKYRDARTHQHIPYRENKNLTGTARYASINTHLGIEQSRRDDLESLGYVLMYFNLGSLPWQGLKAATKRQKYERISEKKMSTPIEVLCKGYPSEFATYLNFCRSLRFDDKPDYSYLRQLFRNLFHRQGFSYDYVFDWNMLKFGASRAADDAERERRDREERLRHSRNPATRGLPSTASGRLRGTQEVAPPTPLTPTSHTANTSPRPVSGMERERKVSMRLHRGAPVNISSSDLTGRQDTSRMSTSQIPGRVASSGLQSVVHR
# [4] = biological target: Glycogen synthase kinase-3 beta (Homo sapiens) (UniProt P49841)
# Glycogen synthase kinase-3 beta (Homo sapiens), sequence (P49841 whole entry, looked up): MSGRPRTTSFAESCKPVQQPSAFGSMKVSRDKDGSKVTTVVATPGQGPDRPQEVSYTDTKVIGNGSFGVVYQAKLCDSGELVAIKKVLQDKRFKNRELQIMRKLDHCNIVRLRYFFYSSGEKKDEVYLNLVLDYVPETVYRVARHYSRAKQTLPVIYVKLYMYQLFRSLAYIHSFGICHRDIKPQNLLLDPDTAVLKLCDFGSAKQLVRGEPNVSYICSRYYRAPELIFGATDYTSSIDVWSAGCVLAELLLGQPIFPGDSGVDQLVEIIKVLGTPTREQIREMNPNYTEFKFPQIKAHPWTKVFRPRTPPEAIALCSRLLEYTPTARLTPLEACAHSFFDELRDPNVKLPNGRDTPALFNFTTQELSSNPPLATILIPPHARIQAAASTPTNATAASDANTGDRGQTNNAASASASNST
# [5] = biological target: Mitogen-activated protein kinase 1 (Homo sapiens) (UniProt P28482)
# Mitogen-activated protein kinase 1 (Homo sapiens), sequence (P28482 whole entry): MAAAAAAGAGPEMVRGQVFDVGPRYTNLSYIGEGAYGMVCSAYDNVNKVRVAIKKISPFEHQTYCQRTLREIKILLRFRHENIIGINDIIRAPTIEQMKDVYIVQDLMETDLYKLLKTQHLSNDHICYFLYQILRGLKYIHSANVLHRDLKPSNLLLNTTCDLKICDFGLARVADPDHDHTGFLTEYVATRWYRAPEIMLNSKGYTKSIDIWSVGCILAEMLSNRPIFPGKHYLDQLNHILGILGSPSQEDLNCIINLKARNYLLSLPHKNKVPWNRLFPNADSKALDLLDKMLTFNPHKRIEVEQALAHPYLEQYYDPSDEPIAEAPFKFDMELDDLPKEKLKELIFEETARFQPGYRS
# [6] = biological target: T1, Aurora kinase A (Homo sapiens) (UniProt O14965)
# T1 sequence (whole entry): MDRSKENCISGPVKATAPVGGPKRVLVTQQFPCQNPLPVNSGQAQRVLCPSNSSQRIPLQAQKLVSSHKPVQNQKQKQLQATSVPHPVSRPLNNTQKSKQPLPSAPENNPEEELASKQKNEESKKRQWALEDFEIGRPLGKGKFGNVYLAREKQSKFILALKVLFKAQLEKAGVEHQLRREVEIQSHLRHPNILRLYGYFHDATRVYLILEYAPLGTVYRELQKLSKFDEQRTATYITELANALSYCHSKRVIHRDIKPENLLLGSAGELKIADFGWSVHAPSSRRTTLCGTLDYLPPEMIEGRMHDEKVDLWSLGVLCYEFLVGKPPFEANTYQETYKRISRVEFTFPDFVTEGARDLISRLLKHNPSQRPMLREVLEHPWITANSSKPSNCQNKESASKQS
# Tyrosine-protein kinase ABL1 (Homo sapiens), sequence (P00519 whole entry): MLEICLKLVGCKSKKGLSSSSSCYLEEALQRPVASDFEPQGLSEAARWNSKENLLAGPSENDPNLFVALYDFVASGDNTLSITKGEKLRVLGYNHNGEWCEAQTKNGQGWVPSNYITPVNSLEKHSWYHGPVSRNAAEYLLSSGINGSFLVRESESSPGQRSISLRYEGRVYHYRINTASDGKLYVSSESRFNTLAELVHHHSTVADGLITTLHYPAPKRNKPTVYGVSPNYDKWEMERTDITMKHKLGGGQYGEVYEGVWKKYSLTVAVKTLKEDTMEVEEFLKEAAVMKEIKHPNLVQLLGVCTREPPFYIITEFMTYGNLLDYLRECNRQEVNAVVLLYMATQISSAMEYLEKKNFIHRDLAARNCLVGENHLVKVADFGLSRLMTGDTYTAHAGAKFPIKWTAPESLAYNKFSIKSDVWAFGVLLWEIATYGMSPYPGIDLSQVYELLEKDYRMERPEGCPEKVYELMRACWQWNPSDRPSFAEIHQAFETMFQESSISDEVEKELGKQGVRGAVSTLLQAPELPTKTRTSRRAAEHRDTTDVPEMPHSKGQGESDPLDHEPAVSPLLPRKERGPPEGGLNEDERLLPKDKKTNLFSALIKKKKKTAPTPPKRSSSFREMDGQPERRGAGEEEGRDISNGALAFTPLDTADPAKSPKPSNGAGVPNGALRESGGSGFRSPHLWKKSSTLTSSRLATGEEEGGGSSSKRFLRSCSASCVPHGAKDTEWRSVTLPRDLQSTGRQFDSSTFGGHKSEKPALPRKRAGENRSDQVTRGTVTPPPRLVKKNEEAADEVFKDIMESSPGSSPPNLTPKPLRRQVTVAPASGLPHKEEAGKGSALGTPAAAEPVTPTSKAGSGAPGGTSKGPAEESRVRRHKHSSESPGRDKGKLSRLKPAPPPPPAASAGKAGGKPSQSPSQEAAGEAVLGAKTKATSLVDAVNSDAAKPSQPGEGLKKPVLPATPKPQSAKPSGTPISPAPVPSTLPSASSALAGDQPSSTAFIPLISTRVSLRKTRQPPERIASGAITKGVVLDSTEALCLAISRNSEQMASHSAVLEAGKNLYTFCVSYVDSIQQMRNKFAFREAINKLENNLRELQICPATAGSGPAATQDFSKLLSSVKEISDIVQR
SMILES,ΔTm [1] [°C],ΔTm [2] [°C],ΔTm [3] [°C],ΔTm [4] [°C],ΔTm [5] [°C],ΔTm [6] [°C]
N#Cc1ccc(COc2ccc(Br)cc2CNCCO)cn1,0.3,0.22,0.13,-0.56,0.45,-1
CNCc1ccc(-c2cc(-c3nc(-c4ccc(S(=O)(=O)C(C)C)cc4)cnc3N)on2)cc1,4.85,-0.24,-0.18,9.94,-0.07,2.41
N=C(N)NCCC[C@H](NC(=O)CC1(CC(=O)N2CCN(C(c3ccccc3)c3ccccc3)CC2)CCCC1)C(=O)NCc1ccccc1,-0.53,-1.78,0.02,-1.84,-0.93,-0.79
Cn1cc(-c2ccc(-c3cncc(Cl)c3N3CCC4(CCNC4=O)CC3)cc2)cn1,-0.07,-0.46,-0.23,6.99,0.45,1.26
O=C(NCCS(=O)(=O)c1ccc(C(F)(F)F)cn1)c1ccc(Cl)cc1,0,0.73,0.23,-1.08,0.3,-0.52
O=C(O)/C=C/c1ccc(Cn2ccnc2)cc1,0.1,0.39,0.22,0.69,0.29,0.06
O=C(O)c1ccnc(N2CC(O)(c3ccc(OCc4c(-c5c(Cl)cccc5Cl)noc4C4CC4)cc3Cl)C2)c1,0.22,-0.27,0.41,-0.81,-0.58,-1.95
CCOC(=O)CS(=O)(=O)c1ccc([C@@H](CO)NC(=O)c2cc3c(Cl)c(Cl)c(C)cc3n2C)cc1,-1.39,0.21,1.93,-1.8,0.66,-4.67
CC1(C)CCN(C(=O)C2CN(c3c4c(nc5ccnn35)CCNCC4)C2)C1,-0.37,0.71,0.26,-0.71,0.08,-0.02
Cn1nccc1-c1ccc(Sc2cccc(C3(C(N)=O)CCOCC3)c2)cc1,-0.11,0.88,-0.02,-1.17,0.22,0.6
NC(=O)C1CCCc2c1[nH]c1ccc(Cl)cc21 (stereo unspecified),0.05,0.79,0.23,-0.8,0.44,0.7
COCCc1ccc(-c2c(C)nc3c(N4CCOCC4)ccnn23)cn1,0.28,0.2,0.24,-0.61,0.69,0.4
Cn1cc(NC(=O)c2ccc3nc4n(c3c2)CCCNC4=O)nc1C(=O)NC1CCCC1,1.61,0.41,0.38,-0.59,0.46,0.5
CC(C)(C[C@H]1CN(S(=O)(=O)c2cccc(C(F)(F)F)c2)c2cc(-c3cc(F)cc(OC(F)F)c3)ccc2O1)C(=O)O,-1.5,-2.02,-2.71,-2.26,-6.9,-3.89
CCCc1c(OCCCOc2ccc(OCC(=O)O)cc2)ccc(C(C)=O)c1O,0.08,-0.16,1.18,-0.07,-0.16,-1.56
Cc1ccc(-n2nc(C(C)(C)C)cc2NC(=O)Nc2ccccc2F)cc1,1.53,1.51,2.52,-0.41,3.34,-1.69
CN(C)C/C=C/C(=O)Nc1cccc(S(=O)(=O)N2CCC(NC(=O)c3n[nH]cc3NC(=O)c3c(Cl)cc(Cl)cc3Cl)CC2)c1,3.66,11.4,2.28,10.9,1.34,2.6
O=C(O)Cc1ccc(CCNS(=O)(=O)c2ccc(Cl)cc2)cc1,0.25,0.43,0.01,0.95,-0.52,-0.24
CC(C)(c1ccc(OCc2cccc(COc3ccc(C(=N)N)cc3)c2)cc1)c1ccc(O[C@@H]2O[C@H](C(=O)O)[C@@H](O)[C@H](O)[C@H]2O)cc1,-2.82,-1.86,-5.29,-4.59,-6.63,-5.6
Cc1n[nH]c2ncc(C(=O)N3CCC[C@H]3c3ccc(Cl)cc3)cc12,0.42,0.82,0.12,7.82,0.69,0.03
Cc1c(NC(=O)c2ccc(C(C)(C)C)cc2)cccc1-c1cn(C)c(=O)c(Nc2ccc(C(=O)N3CCOCC3)cc2)n1,0.18,-0.38,0.35,-2.28,-1.15,1.86
O=C(CNCc1cc2ccccc2[nH]1)N[C@H]1CC[C@@H](c2nc3ccccc3[nH]2)CC1,0.13,0.52,0.18,-0.57,0.34,-0.41
N=C(N)NCCC[C@H](NC(=O)CC1(CC(=O)N2CCN(C3c4ccccc4NC(=O)c4ccccc43)CC2)CCCC1)C(=O)NCCn1c(=O)n(-c2ccccc2)n(-c2ccccc2)c1=O (stereo partly specified),-2.29,-1.3,-0.34,-1.99,-0.45,-0.47
CC(C)[C@H](CO)Nc1nc(Nc2ccc(C(=O)O)c(Cl)c2)c2ncn(C(C)C)c2n1,6.07,9.51,2.59,2.37,4.14,7.69
CSc1nc2c(c(=O)n(C)c(=O)n2C)n1C,0.1,0.27,0.33,-0.85,0.33,-0.13
CN(C)c1ncc2cc(-c3ccc(-c4ncccc4F)cc3Cl)c(=O)n(C[C@H]3OC[C@H](N)CO3)c2n1,-0.17,0.29,0.68,-0.87,-0.05,-1.8

SMILES,ΔTm [1] [°C],ΔTm [2] [°C],ΔTm [3] [°C],ΔTm [4] [°C],ΔTm [5] [°C],ΔTm [6] [°C]
CC[C@H](NC(=O)[C@H](C)NC)C(=O)N1C[C@@H](O)C[C@H]1Cc1c(-c2[nH]c3cc(F)ccc3c2C[C@@H]2C[C@H](O)CN2C(=O)[C@H](CC)NC(=O)[C@H](C)NC)[nH]c2cc(F)ccc12,0.09,0.28,1.26,-0.88,0.38,-1.51
Nc1nccc(-c2c(-c3ccc(F)cc3)ncn2C2CCCCC2)n1,2.76,-0.08,8.08,2.6,0.33,-0.66
Fc1ccc(-c2c3cccc(C(F)(F)F)c3nn2Cc2ccc(F)cc2Cl)cc1,0.02,0.18,0.79,-1.83,0.06,-1.66
COc1cc(-c2cncc(-c3cnn(C4CCNCC4)c3)c2)cc(OC)c1OC,4.87,0.28,0.76,-0.71,0.5,-0.25
Cc1ccc(C(=O)Nc2cc(N3CCN(C)CC3)cc(C(F)(F)F)c2)cc1-n1cc(-c2cnn(C)c2C)nn1,12.9,0.76,1.19,-0.67,0.45,0.76
Cc1c(N2CCNCC2)nc2ccc(Br)cc2c1C(=O)NC[C@H](CCC(=O)O)c1ccccc1Cl,0.01,0.4,0.62,0.03,0.18,0.41
CSc1ccc(C[C@@H](C)C(=O)O)cc1Nc1nc(N2CC[C@H](N(C)C)C2)cc(C(F)F)c1C#N,0.42,0.56,0.3,0.05,0.24,0.19
N#CN1CC[C@H](C(=O)Nc2nc3c(s2)CN(C(=O)CN=[N+]=[N-])CC3)C1,0.16,0.34,0.24,-0.2,0.64,-0.99
COc1cc(-c2cn(C)c(=O)c3cnccc23)cc(OC)c1CN(C)C,0.24,0.43,0.32,0.06,0.23,0.56
CCOC(=O)c1cc2cc(-c3cc(C(=O)NCc4ccc(C(=O)O)cc4)nn3C)ccc2[nH]1,0.13,-0.6,0.53,0.78,-0.1,1.73
O=C1COc2cc(C(=O)N(Cc3ccc(C(=O)Nc4ccncn4)cc3)C3CC3)ccc2N1,0.5,0.47,-0.01,-0.19,0.31,0.08
CN(C)c1ccc(-c2cc3ncccc3c(OCCCCO)n2)cc1,5.68,0.73,1.32,0.13,0.3,8.85
CCS(=O)(=O)Nc1cccc(Oc2cc(F)cc(Nc3ccc(I)cc3F)c2NS(=O)(=O)C2CC2)c1,1.05,0.19,0.44,2.25,-1.88,0.23
Cc1cc2ncnn2cc1Nc1ncc2c(n1)n(C1CCOCC1)c(=O)n2C,-0.11,0.84,0.63,1.17,1.17,0.06
COc1c(-c2cn(C3CCC(=O)NC3=O)nn2)csc1C(=O)N1CCCC1 (stereo unspecified),0.22,0.04,0,-0.65,0.26,-1.14
Cc1csc(S(=O)(=O)N(CC(C)C)c2cc3c(cc2OCc2ccc(C(=O)O)cc2)CCC3)n1,0.11,-0.15,-0.34,0,-0.27,-0.4
CC(C)C(=O)N1CCC(c2cn(C)c3ncc(NC(=O)c4cccc(C#N)c4)c(C(F)(F)F)c23)CC1,-0.05,0.71,0.74,-0.4,0.36,-0.71
COc1cc(C(=O)O)ncc1C#Cc1ccccc1NS(=O)(=O)c1cccc2c(N(C)C)ccnc12,0.14,-0.3,0.08,-0.76,0.42,0.72
COc1cc(C(N)=O)nc(-c2cccc(C#C[C@]3(O)CCN(C)C3=O)c2)c1,-0.11,1.02,-0.06,0.79,0.3,1.62
CC(C)c1cnn2c(NCc3ccccc3)cc(NCCCCCCN)nc12,-0.02,1.03,2.94,-0.56,0.38,-1.2
Fc1ccc(-c2nc(-c3c(F)cccc3F)[nH]c2-c2ccncc2)cc1,4.45,1.7,6.41,7.77,0.52,-0.55
Cc1c(-c2c(F)cc(C(N)=O)c3[nH]c4c(c23)CC[C@H](C(C)(C)O)C4)cccc1-n1c(=O)c2cccc(F)c2n(C)c1=O,3.83,0.48,0.11,0.79,-0.33,10.9
N[C@@H]1CCCN(c2c(/C=C3\SC(=O)NC3=O)cccc2-c2ccccc2)C1,-0.18,2.37,0.88,3.72,0.64,-0.48
O=C(O)c1cc(-c2ccccc2)ccc1O,0.56,0.7,0.85,-0.32,0.04,0.05
OC(c1ccc(-c2ccc(CN3CCN(Cc4ccncc4)CC3)cc2)c(F)c1)(C(F)(F)F)C(F)(F)F,-0.1,0.64,-0.18,-0.86,0.02,-1.1
